# Assay results taken from PubChem BioAssay AID1220 (Sanford-Burnham Center for Chemical Genomics, 2008).
# Values joined by “and” are separate entries in the source; they are usually repeats but may differ in a detail not shown here. Equal values may be shown once. Screen size: about 190,000 compounds; about 1,300 (0.68%) were called active. The list comes from a sample in which actives are over-represented; it also holds similar structures and randomly drawn compounds. A number with no mark means an inactive call. No stated cut-off is given here; in the data, active means inhibition above about 50%; inactive means the rest.
# Molecular target: Mannose-6-phosphate isomerase (Homo sapiens) (UniProt P34949)
# Assay: MPI inhibition at elevated mannose 6-phosphate – biochemical, fluorescence intensity, high mannose 6-phosphate, primary screen (AID 1220)
# Settings: recombinant PMI enzyme, coupled fluorescence intensity; at 20 µM; stronger effect = higher value
# Mannose-6-phosphate isomerase (Homo sapiens), sequence (P34949 whole entry, looked up): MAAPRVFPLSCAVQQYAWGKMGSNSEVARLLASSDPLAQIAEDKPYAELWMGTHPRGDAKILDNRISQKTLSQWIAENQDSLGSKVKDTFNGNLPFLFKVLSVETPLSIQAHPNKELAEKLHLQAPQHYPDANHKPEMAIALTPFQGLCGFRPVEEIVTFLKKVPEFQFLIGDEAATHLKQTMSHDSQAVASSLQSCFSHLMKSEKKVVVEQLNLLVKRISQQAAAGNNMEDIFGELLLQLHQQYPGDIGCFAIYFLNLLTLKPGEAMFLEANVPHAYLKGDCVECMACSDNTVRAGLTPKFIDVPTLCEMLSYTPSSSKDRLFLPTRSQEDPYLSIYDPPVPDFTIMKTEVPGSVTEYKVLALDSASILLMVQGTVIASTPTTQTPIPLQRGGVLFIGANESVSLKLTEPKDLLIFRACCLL
row,SMILES,inhibition
1,CN(C)N1C(N)=C(C#N)C(c2ccsc2)C2=C1CC(C)(C)CC2=O (centres undefined),18.1%
2,CN(C)CCCN(C(=O)CCc1ccccc1)c1nc2c(F)cccc2s1,4%
3,COc1ccc(-n2c(N)c(C#N)c3ccc([N+](=O)[O-])cc3c2=O)cc1,52.3% (active)
4,CC(=O)c1cccc(NC(=O)CCS(=O)(=O)c2cccc3nsnc23)c1,-33.5%
5,Cc1cc(C(=O)Nc2sc3c(c2C#N)CCC(C)C3)cs1 (centres undefined),-2.5%
6,Cc1csc2cc(-c3cccc([N+](=O)[O-])c3)c(-c3cccc([N+](=O)[O-])c3)c[n+]12,4.9%
7,CCOC(=O)Cc1csc(SCn2nnc3ccccc3c2=O)n1,-0.1%
8,NC(=O)C1=C[C@H](c2ccc(Br)cc2)C[C@H](OCc2ccc(CO)cc2)O1,51% (active)
9,CC(=O)Nc1cc(C(C)C)c(O)c(C(C)C)c1,6.7%
10,COc1ccc(CN2CCN(C(=O)c3cc(OC)c(OC)c(OC)c3)CC2)cc1OC,-8.2%
11,Cc1cc(Nc2c(C#N)c(N)nn2C)ccc1F,0.7%
12,COc1ccc(C(=O)N2CCCC2)cc1S(=O)(=O)N1CCC(C)CC1,5.6%
13,CN1C(=O)C(Cl)(Cl)C(=O)c2ccccc21,68.4% (active)
14,Cn1cc(C(c2ccccn2)c2cn(C)c3ccccc23)c2ccccc21,-0.8%
15,CCOc1ccc(NC(=O)C2CCN(C(=O)NC3CCCCC3)CC2)cc1,-11.9%
16,NC(=O)c1ccc(N2CCN(c3ccc(O)cc3)CC2)c([N+](=O)[O-])c1,55.2% (active)
17,CC(C)CNC(=S)N(Cc1ccco1)Cc1cc2cc3c(cc2[nH]c1=O)OCCO3,12.4%
18,COC(=O)c1ccccc1NC(=O)N[C@@H](C)C(=O)OC,-13.4%
19,CCOC(=O)Nc1cc(OC)c(OC)cc1Cc1nccc2cc(OC)c(OC)cc12,-1.9%
20,CCOc1cc(C(=O)Nc2ccc3c4c(cccc24)C(=O)N3CC)cc(OCC)c1OCC,-4.4%
21,O=C(O)[C@H]1CCCC[C@H]1C(=O)Nc1cc([N+](=O)[O-])ccc1F,-7.1%
22,CCc1ccc(C2CC(=O)N3CN(c4ccccc4)CSC3=C2C#N)cc1 (centres undefined),-47.1%
23,CCN(CC)c1ccc(/C=N/NC(=S)NCc2ccccc2)c(O)c1,1.2%

row,SMILES,inhibition
1,COc1cccc2cc(-c3ccnc(N)n3)oc12,18.3%
2,Cc1ccc(C(=O)NC(=S)Nc2cccc(NC(=O)c3ccccc3)c2)cc1[N+](=O)[O-],0.9%
3,N#CC(C#N)=C1C=C2C=C(N3CCCCC3)CCC2CC1 (centres undefined),58.7% (active)
4,O=C(O)C1=C[C@@H](c2ccc3c(c2)OCO3)C[C@@H](OCc2ccc(CO)cc2)O1,4.3%
5,CC(NC(=O)COC(=O)Cc1ccccc1[N+](=O)[O-])c1ccccc1 (centres undefined),51.3% (active)
6,O=C1C=C(Nc2ccccc2)C(=O)c2ccccc21,57.5% (active)
7,O=C(CCNc1ccc(Br)cc1)c1cccc([N+](=O)[O-])c1,40.5%
8,S=C(Nc1ccc2cn[nH]c2c1)Nc1ccccc1Cl,42.1%
9,COC(=O)COC(=O)c1ccc(Oc2nc(OC)nc(N(C)C)n2)cc1,8.1%
10,Cc1ccc(C(C(=O)NCc2ccco2)N(C(=O)Cc2cccs2)c2cccnc2)cc1 (centres undefined),-5%
11,CCOC(=O)c1c(C)[nH]c2ccc(O)cc12,6%
12,CC1CC(C)(C)Nc2ccc(OC(=O)c3ccco3)cc21 (centres undefined),25.5%
13,COc1cc(N)c(Cc2nccc3cc(OC)c(OC)cc23)cc1OC,56.4% (active)
14,O=C(O)C1=C[C@@H](c2ccc(Br)cc2)C[C@@H](OCc2ccc(CO)cc2)O1,-16.7%
15,CC1CCCC(NC(=O)CC2Nc3ccccc3NC2=O)C1C (centres undefined),-4.1%
16,c1cnc2c(c1)ccc1cccnc12,-13% and -7.3%
17,CC(=O)Nc1cccc(NC(=S)Nc2ccc(F)c(Cl)c2)c1,41.1%
18,Cc1ccc(-c2nnc(SCC(=O)NNC(=O)COc3ccccc3C)n2C)cc1,3.3%
19,Cc1cc(C)nc(NC(=O)c2csnn2)c1,-2.9%
20,CNC[C@H](O)c1ccc(O)c(O)c1,59% (active)
21,Cc1ccc(S(=O)(=O)N2CCCCC2)cc1NC(=O)COC(=O)C1CC2C=CC1C2 (centres undefined),11%
22,CC(C)CN(Cc1c(O)ccc2c3c(c(=O)oc12)CCC3)CC(C)C,10%
23,COC(=O)c1ccc(NC(=S)NC2c3ccccc3CC2O)cc1 (centres undefined),15.2%

row,SMILES,inhibition
1,CCCN1C(=O)C(Cc2nc3ccccc3c(=O)n2-c2ccccc2)c2ccccc21 (centres undefined),8.6%
2,CCOc1ccc(NC(=O)c2ccc(-n3cccn3)nc2)cc1,2.9%
3,O=C(O)c1ccc(COc2ccc3ccccc3c2/C=C2/NC(=O)N(Cc3ccc(F)cc3)C2=O)cc1,52.7% (active)
4,Cc1ccc(C)n1-c1cc(S(=O)(=O)N2CCOCC2)ccc1N1CCCC1,17%
5,C=CCn1c(SCC(=O)Nc2ccc3c(c2)OCO3)nnc1-c1ccccc1,25.6%
6,CN1C(=S)SC(N(O)C(=O)Nc2ccc(Cl)c(Cl)c2)C1(C)C (centres undefined),12.6%
7,Cc1ccc(S(=O)(=O)Nc2ccc3c(c2)nc(CN2CCCC2)n3C)cc1,-2.1%
8,Cc1nn(-c2ccccc2)c2[nH]c(=O)c(CNc3ccc(N4CCOCC4)cc3)cc12,55.6% (active)
9,COc1ccccc1-c1nc2ccccc2nc1-c1ccccc1OC,2.8%
10,Cc1ccc(NCC(=O)N=Nc2c(O)n(C)c3ccccc23)cc1,-2.1%
11,CCOC(=O)c1c(C)c(C(=O)NCc2ccccn2)c(C)n1CC,12.2%
12,Cc1ccsc1C(=O)NNC(=O)C1CC=CCC1C(=O)O (centres undefined),-4.3%
13,O=[N+]([O-])c1cc2c(cc1/C=N/n1cnnc1)OCO2,13%
14,CC(=O)N(C1=C(N)C(=O)c2ccccc2C1=O)C(C)C,54.5% (active)
15,COC(=O)C(C)Sc1nc(N)c(NC(=O)c2ccco2)c(=O)[nH]1 (centres undefined),1.6%
16,O=C(CCN1C(=O)c2ccccc2C1=O)N(CCO)Cc1ccccc1,0.1%
17,Cc1c(N=c2scc(-c3ccccc3)n2C)c(=O)n(-c2ccccc2)n1C,-10.5%
18,CC(C)=CCN1CCN(Cc2cnc(N3CCOCC3)s2)CC1CCO (centres undefined),-6.5%
19,O=C1CN(C(=O)c2cccs2)c2ccccc2N1,3.1%
20,CCOc1cccc(C2c3c(oc4cc(C)c(C)cc4c3=O)C(=O)N2CCCN(C)C)c1 (centres undefined),-0.5%
21,CCOC(=O)CNC(=O)C1(c2ccccc2)CCCC1,3.8%
22,O=C(O)c1cc(-c2ccccc2)n(-c2ccc(Cl)cc2)n1,-7.9%
23,CCOc1ccc(N=C(C)c2ccccc2O)cc1,55.9% (active)
